# Measured values reported in the supplement of paper PMC7366291.
# Where a name gives a salt, the structure may show the parent alone. ± gives the standard deviation or the standard deviation of the averaged measurements.
# Columns and labels:
# Conditions in all cases: 25 µM; exposure: 24-48 hpf
# [1] = tested on: Danio rerio Tg(wt1b:EGFP) embryo, pronephros; test: glomerular separation, fold change vs DMSO control; higher = glomeruli further apart (abnormal)
# Procedure, shortened: (§1)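 Using a Fiji macro, distances and angles were calculated from 16 reference points set by hand on maximum projections of pronephroi imaged dorsally (470 nm, 10 z-slices) in agarose-filled 96-well plates. The dechorionated Tg(wt1b:EGFP) zebrafish embryos had received 25 μM compound in 0.5% DMSO in HEPES-buffered E3 with 0.003% PTU from 24 to 48 hpf at 28.5°C. Values more than 2 SD from a feature's mean were excluded. Each feature appears as a fold change over the mean of DMSO-treated embryos from the same day.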
# [2] = tested on: Danio rerio Tg(wt1b:EGFP) embryo, pronephros; test: glomerular width (mean of left and right), fold change vs DMSO control; higher = wider glomerulus
# Procedure, shortened: as §1
# [3] = tested on: Danio rerio Tg(wt1b:EGFP) embryo, pronephros; test: fraction of imaged embryos annotated as normal kidney; higher = less nephrotoxic; extreme values may be limits of the assay
# Procedure, shortened: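 Embryos of the Tg(wt1b:EGFP) zebrafish line were dechorionated and held in 12-well plates with 25 μM compound in 0.5% DMSO and 5 mM HEPES-buffered E3 containing 0.003% PTU, from 24 to 48 hpf at 28.5°C. Larvae were then anaesthetised with tricaine, set dorsal side up in agarose-filled 96-well plates, and their pronephroi imaged by widefield fluorescence at 470 nm over 10 z-slices. Each value is the fraction of embryos per treatment placed in the normal-kidney category after manual annotation of maximum projections.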
# [4] = tested on: Danio rerio Tg(wt1b:EGFP) embryo, pronephros; test: pronephric angle neck segment to proximal convoluted tubule (mean of left and right), fold change vs DMSO control; higher = larger pronephric angle
# Procedure, shortened: as §1
SMILES,glomerular separation [1],glomerular width [2],fraction of imaged embryos annotated as normal kidney [3],pronephric angle neck segment [4]
C(=C\c1ccccc1)/CN1CCN(C(c2ccccc2)c2ccccc2)CC1 [Cinnarizine],1.15 ± 0.31,1.03 ± 0.024,0.75,0.995 ± 0.045
COc1ccccc1N1CCN(CC(O)COc2cccc3ccccc23)CC1 (stereo unspecified) [Naftopidil dihydrochloride],0.922 ± 0.42,0.983 ± 0.024,0.833,0.966 ± 0.034
O=C1NCN(c2ccccc2)C12CCN(CCCC(c1ccc(F)cc1)c1ccc(F)cc1)CC2 [Fluspirilen],2.89 ± 1.3,0.687 ± 0.11,0.333,1.028 ± 0.0059
CC1(C)O[C@@H]2C[C@H]3[C@@H]4CCC5=CC(=O)C=C[C@]5(C)[C@H]4[C@@H](O)C[C@]3(C)[C@]2(C(=O)CO)O1 [Desonide],1.63 ± 0.49,1.33 ± 0.024,0.167,1.04 ± 0.13
CCCCN1CCCCC1C(=O)Nc1c(C)cccc1C (stereo unspecified) [Bupivacaine hydrochloride],1.23 ± 0.54,0.946 ± 0.021,0.667,1.01 ± 0.13
CC[C@H](C)C(=O)O[C@H]1C[C@@H](C)C=C2C=C[C@H](C)[C@H](CC[C@@H]3C[C@@H](O)CC(=O)O3)[C@H]21 [Lovastatin],5.64 ± 2.1,0.622 ± 0.012,0,1.54 ± 0.057
C1CCC(C(CC2CCCCN2)C2CCCCC2)CC1 (stereo unspecified) [Perhexiline maleate],1.12 ± 0.32,0.9631 ± 0.0089,0.909,1.006 ± 0.00027
O=C(Oc1cccc2cccnc12)c1ccccc1 [Benzoxiquine],3.04 ± 1.1,0.56 ± 0.11,0.0833,1.1 ± 0.022
c1ccc(CC2=NCCN2)cc1 [Tolazoline hydrochloride],0.955 ± 0.4,1.03 ± 0.053,0.667,0.949 ± 0.013
Nc1nc(N)c2nc(-c3ccccc3)c(N)nc2n1 [Triamterene],1.02 ± 0.42,0.902 ± 0.0063,0.75,0.935 ± 0.046
CCOC(=O)[C@H](CCc1ccccc1)N[C@@H](C)C(=O)N1[C@H](C(=O)O)C[C@@H]2CCC[C@@H]21 [Ramipril],0.977 ± 0.26,0.8501 ± 0.0032,1,1.037 ± 0.0046
CN1CCN(C2=Nc3ccccc3Oc3ccc(Cl)cc32)CC1 [Loxapine succinate],1.15 ± 0.43,0.974 ± 0.014,0.75,1.06 ± 0.013
CN[C@@H]1[C@H](O[C@H]2[C@H](O[C@H]3[C@H](O)[C@@H](O)[C@H](NC(=N)N)[C@@H](O)[C@@H]3NC(=N)N)O[C@@H](C)[C@]2(O)CO)O[C@@H](CO)[C@H](O)[C@H]1O [Dihydrostreptomycin sulfate],0.844 ± 0.18,1.0469 ± 0.00096,0.667,0.975 ± 0.048
COc1ccc2c(c1)N(C[C@H](C)CN(C)C)c1ccccc1S2 [Methotrimeprazine maleat salt],1.16 ± 0.65,0.993 ± 0.037,0.909,1.02 ± 0.016
NS(=O)(=O)Cc1noc2ccccc12 [Zonisamide],0.805 ± 0.15,1 ± 0.059,0.917,1.02 ± 0.017
CC1(C)S[C@@H]2[C@H](NC(=O)Cc3ccccc3)C(=O)N2[C@H]1C(=O)O [Benzathine benzylpenicillin],0.907 ± 0.35,1.06 ± 0.074,1,0.951 ± 0.019
COC(=O)Nc1nc2cc([S+]([O-])c3ccccc3)ccc2[nH]1 (stereo unspecified) [Oxfendazol],1.06 ± 0.33,1.05 ± 0.043,0.833,1.036 ± 0.006
NC(=O)N/N=C/c1ccc([N+](=O)[O-])o1 [Nitrofural],0.881 ± 0.24,1.02 ± 0.047,1,0.982 ± 0.017
CNC(=C[N+](=O)[O-])NCCSCc1ccc(CN(C)C)o1 [Ranitidine hydrochloride],0.923 ± 0.34,0.941 ± 0.074,0.667,1.1 ± 0.051
C=C[C@H]1CN2CC[C@H]1C[C@@H]2[C@@H](O)c1ccnc2ccc(OC)cc12 [Quinidine hydrochloride monohydrate],0.962 ± 0.19,1.13 ± 0.084,0.75,1.01 ± 0.016
CCN(CC)C(C)CN1c2ccccc2Sc2ccccc21 (stereo unspecified) [Ethopropazine hydrochloride],0.571 ± 0.084,1.03 ± 0.035,0.917,1 ± 0.029
Nc1nc(O)c2ncn(CCC(CO)CO)c2n1 [Penciclovir],0.817 ± 0.31,1.01 ± 0.019,0.917,0.964 ± 0.05
O=P(O)(O)C(O)(Cn1ccnc1)P(=O)(O)O [Zoledronic acid hydrate],1.2 ± 0.37,1.04 ± 0.015,1,0.989 ± 0.0085
CC(C)Cc1ccc([C@H](C)C(=O)O)cc1 [S-(+)-ibuprofen],4.34 ± 2.3,0.59 ± 0.021,0,1.61 ± 0.035
COc1cc(NS(=O)(=O)c2ccc(N)cc2)ncn1 [Sulfamonomethoxine],0.898 ± 0.44,0.946 ± 0.055,0.833,0.927 ± 0.096
COc1cccc(OC)c1C(=O)N[C@@H]1C(=O)N2[C@@H]1SC(C)(C)[C@@H]2C(=O)O [Methicillin sodium],1.21 ± 0.55,1.05 ± 0.057,0.5,1 ± 0.037
Nc1nc2n[nH]nc2c(=O)[nH]1 [Azaguanine-8],0.905 ± 0.36,1 ± 0.058,0.833,0.984 ± 0.02
C[C@H]1NC(=O)NC1=O [Methylhydantoin-5-(D)],0.867 ± 0.33,0.991 ± 0.011,0.917,1.02 ± 0.02
COc1ccc2[nH]c([S+]([O-])Cc3ncc(C)c(OC)c3C)nc2c1 (stereo unspecified) [Omeprazole],1.15 ± 0.38,0.935 ± 0.073,0.667,1.1759 ± 0.00043
